# In publication PMC7862700, “An all-to-all approach to the identification of sequence-specific readers for epigenetic DNA modifications on cytosine”:
# Tests used:
# Assay in all cases: DAPPL (digital affinity profiling via proximity ligation, sequencing); 10 mM Tris-HCl pH 7.5, 50 mM NaCl, 1 mM DTT, 4% glycerol, room temperature, 30 min; GST-TFs on glutathione beads, 16-mer random dsDNA library, 0.1% formaldehyde crosslink after washing; high values mean tight binding
# Conditions in all cases: protein: recombinant; tags: N-terminal GST; dsDNA, one strand shown
# FEV = target: T1, FEV (Homo sapiens, UniProt Q99581 1-238)
# T1 sequence: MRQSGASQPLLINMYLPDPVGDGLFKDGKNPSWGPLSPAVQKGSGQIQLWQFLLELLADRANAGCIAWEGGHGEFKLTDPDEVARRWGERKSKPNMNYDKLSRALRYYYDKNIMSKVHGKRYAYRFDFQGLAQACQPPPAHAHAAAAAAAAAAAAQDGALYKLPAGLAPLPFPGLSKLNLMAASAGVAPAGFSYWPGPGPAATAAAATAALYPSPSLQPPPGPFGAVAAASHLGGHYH
# Summary of the method: (§1)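 Human transcription factors fused to GST were expressed in yeast, captured on glutathione beads, given DNA barcodes and pooled with a GST-only negative control. Pools were incubated with 200 nmole of a 16-mer random double-stranded DNA library in Tris/NaCl/DTT/glycerol buffer at room temperature for 30 min. They were then washed, crosslinked with 0.1% formaldehyde, proximity-ligated (BsaI/T4 ligase, 1 h, 37 °C), PCR-amplified and sequenced on an Illumina NextSeq500. Binding signal is each 6-mer's read frequency for a factor divided by its frequency for the GST control.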
# ELK4 = target: T2, ELK4 (Homo sapiens, UniProt P28324-2 1-405)
# T2 sequence: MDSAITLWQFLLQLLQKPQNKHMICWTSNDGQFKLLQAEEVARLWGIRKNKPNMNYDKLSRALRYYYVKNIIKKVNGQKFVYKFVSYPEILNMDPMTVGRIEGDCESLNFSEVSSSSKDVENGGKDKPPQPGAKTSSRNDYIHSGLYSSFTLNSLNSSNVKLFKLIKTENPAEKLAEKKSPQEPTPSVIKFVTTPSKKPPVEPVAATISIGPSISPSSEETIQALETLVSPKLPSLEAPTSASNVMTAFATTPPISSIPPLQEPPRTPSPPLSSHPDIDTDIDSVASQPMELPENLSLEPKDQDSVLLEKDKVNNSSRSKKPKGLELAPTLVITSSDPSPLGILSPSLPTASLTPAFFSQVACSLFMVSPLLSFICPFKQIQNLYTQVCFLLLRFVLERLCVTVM
# Summary of the method: as §1
# ETV2 = target: T3, ETV2 (Homo sapiens, UniProt O00321 1-342)
# T3 sequence: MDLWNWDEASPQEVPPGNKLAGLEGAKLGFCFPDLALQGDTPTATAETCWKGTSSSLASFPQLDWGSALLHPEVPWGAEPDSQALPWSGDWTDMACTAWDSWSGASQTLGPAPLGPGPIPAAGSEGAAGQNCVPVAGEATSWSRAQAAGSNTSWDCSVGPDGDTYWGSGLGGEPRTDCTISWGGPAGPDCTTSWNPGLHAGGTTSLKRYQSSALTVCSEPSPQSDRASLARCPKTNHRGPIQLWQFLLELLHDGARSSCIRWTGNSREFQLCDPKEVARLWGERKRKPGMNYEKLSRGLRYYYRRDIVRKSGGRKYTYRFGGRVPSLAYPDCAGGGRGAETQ
# Summary of the method: as §1
# ETV3L = target: T4, ETV3L (Homo sapiens, UniProt Q6ZN32 1-361)
# T4 sequence: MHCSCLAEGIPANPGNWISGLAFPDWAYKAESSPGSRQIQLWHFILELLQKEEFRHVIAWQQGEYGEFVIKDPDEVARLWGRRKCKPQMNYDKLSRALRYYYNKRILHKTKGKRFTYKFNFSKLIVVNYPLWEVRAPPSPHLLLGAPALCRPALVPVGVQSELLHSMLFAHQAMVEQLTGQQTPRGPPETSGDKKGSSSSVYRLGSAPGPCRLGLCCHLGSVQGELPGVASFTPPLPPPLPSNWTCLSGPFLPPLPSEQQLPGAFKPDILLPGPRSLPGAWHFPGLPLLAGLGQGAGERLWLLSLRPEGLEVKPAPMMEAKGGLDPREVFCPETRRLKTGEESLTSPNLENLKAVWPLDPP
# Summary of the method: as §1
# ELF1 = ELF1 (Homo sapiens, UniProt P32519 1-619)
# Sequence of ELF1 (P32519 whole entry): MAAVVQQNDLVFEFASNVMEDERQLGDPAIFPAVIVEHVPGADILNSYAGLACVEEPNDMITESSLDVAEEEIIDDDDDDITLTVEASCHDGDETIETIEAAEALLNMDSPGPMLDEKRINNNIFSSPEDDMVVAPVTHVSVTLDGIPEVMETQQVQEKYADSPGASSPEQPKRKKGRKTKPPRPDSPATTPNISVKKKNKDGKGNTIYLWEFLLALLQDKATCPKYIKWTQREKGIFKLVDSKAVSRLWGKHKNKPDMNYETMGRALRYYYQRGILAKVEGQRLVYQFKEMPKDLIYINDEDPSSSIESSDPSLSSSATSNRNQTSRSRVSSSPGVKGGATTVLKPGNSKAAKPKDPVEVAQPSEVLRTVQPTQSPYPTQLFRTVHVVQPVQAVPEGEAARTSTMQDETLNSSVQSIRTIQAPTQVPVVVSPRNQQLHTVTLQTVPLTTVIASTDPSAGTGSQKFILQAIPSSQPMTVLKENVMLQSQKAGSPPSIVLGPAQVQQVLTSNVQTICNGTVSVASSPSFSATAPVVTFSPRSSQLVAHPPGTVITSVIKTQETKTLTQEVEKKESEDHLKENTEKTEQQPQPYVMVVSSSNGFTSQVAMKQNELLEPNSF
# Summary of the method: as §1
# EHF = target: T5, EHF (Homo sapiens, UniProt Q9NZC4 1-300)
# T5 sequence: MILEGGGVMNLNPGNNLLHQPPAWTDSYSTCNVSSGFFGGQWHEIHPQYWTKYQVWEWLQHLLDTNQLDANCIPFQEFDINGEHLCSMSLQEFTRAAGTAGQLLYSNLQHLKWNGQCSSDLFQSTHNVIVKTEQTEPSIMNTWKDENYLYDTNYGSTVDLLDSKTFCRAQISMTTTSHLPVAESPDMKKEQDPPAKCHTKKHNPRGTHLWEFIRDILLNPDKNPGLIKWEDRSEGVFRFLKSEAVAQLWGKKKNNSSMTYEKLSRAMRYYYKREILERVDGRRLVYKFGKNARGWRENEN
# Summary of the method: as §1
# ELF3 = target: T6, ELF3 (Homo sapiens, UniProt P78545 1-371)
# T6 sequence: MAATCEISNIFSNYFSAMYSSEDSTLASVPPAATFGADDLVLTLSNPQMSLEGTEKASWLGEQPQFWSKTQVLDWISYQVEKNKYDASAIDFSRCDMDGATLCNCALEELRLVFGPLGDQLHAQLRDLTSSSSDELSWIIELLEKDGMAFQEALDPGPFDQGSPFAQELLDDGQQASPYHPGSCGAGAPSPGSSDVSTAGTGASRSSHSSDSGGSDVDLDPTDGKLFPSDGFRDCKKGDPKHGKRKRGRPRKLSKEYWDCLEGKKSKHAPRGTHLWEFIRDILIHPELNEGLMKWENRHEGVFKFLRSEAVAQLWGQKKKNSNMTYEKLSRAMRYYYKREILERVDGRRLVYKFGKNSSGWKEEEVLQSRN
# Summary of the method: as §1
# ETV1 = ETV1 (Homo sapiens, UniProt P50549 1-477)
# Sequence of ETV1 (P50549 whole entry): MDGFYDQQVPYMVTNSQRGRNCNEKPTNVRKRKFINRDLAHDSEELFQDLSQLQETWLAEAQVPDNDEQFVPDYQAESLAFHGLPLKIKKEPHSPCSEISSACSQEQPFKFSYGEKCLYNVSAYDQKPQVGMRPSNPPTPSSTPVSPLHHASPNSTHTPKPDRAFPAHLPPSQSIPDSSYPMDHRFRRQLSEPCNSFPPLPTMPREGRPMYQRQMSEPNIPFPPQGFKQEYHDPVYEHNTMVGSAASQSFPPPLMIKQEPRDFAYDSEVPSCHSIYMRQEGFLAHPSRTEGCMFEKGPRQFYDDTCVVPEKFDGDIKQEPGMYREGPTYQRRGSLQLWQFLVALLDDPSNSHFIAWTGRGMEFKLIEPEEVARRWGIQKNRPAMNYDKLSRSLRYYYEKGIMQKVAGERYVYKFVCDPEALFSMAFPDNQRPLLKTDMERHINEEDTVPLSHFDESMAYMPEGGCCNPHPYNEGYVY
# Summary of the method: as §1
# SPDEF = target: T7, SPDEF (Homo sapiens, UniProt O95238 1-335)
# T7 sequence: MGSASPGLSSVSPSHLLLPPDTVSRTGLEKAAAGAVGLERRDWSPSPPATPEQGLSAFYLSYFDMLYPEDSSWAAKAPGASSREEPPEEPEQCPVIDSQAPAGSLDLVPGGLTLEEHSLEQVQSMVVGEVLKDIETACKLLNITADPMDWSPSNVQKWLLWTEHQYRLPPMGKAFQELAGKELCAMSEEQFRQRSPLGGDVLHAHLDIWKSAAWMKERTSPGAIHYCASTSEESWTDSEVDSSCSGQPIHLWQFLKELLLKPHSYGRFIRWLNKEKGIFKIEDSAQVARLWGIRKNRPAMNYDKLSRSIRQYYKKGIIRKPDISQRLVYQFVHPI
# Summary of the method: as §1
# ERF = target: T8, ERF (Homo sapiens, UniProt P50548 1-548)
# T8 sequence: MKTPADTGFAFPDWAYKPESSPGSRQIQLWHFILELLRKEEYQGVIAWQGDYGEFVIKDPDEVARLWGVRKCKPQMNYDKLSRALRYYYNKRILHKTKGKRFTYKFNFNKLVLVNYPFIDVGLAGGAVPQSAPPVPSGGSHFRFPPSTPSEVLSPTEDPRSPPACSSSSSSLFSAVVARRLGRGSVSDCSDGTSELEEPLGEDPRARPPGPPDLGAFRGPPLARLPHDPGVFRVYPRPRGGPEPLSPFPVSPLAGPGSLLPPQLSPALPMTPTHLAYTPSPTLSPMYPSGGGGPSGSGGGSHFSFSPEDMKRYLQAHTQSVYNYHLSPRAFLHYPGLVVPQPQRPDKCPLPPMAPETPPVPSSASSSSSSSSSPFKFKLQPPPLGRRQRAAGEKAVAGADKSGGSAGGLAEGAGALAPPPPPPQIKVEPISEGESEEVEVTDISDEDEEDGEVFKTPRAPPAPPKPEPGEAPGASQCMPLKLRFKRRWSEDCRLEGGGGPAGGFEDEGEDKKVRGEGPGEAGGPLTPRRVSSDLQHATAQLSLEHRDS
# Summary of the method: as §1
# ETV3 = target: T9, ETV3 (Homo sapiens, UniProt P41162-2 1-143)
# T9 sequence: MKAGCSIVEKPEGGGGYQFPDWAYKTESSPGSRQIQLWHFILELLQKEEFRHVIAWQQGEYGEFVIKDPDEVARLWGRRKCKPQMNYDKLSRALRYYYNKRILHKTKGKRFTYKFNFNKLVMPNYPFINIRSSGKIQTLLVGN
# Summary of the method: as §1
# ELK3 = target: T10, ELK3 (Homo sapiens, UniProt P41970 1-407)
# T10 sequence: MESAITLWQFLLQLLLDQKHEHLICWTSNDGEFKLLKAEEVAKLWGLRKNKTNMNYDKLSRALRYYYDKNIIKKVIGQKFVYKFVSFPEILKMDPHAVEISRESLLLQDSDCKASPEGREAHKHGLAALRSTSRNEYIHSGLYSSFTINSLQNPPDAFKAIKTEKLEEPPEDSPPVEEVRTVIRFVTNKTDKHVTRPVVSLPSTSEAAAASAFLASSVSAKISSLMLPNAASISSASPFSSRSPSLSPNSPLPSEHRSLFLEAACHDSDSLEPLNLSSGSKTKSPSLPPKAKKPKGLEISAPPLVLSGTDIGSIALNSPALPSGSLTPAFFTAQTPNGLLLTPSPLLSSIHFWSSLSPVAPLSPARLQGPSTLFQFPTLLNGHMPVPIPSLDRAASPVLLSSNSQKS
# Summary of the method: as §1
# ETV7 = target: T11, ETV7 (Homo sapiens, UniProt Q9Y603 1-341)
# T11 sequence: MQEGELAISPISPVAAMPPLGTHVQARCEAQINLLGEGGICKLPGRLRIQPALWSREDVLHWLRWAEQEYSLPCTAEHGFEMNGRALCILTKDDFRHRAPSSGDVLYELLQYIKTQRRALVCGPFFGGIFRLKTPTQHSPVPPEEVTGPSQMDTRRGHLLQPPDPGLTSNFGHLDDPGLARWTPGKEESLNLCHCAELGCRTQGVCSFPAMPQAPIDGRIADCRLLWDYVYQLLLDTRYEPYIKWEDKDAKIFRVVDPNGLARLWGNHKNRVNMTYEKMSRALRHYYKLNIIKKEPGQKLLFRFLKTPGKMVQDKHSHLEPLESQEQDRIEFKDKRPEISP
# Summary of the method: as §1
sequence,measurement,setting,value
TGGGAC,binding signal,FEV,"1 fold enrichment (6-mer frequency, TF over GST control)"
same,binding signal,ELK4,"1.03 fold enrichment (6-mer frequency, TF over GST control)"
same,binding signal,ETV2,"1.14 fold enrichment (6-mer frequency, TF over GST control)"
GCGCAC,binding signal,ELK4,"1.07 fold enrichment (6-mer frequency, TF over GST control)"
same,binding signal,ETV3L,"1.03 fold enrichment (6-mer frequency, TF over GST control)"
GATACC,binding signal,ELF1,"1.04 fold enrichment (6-mer frequency, TF over GST control)"
same,binding signal,EHF,"1 fold enrichment (6-mer frequency, TF over GST control)"
same,binding signal,ELK4,"1.01 fold enrichment (6-mer frequency, TF over GST control)"
same,binding signal,ETV2,"1 fold enrichment (6-mer frequency, TF over GST control)"
same,binding signal,ELF3,"1 fold enrichment (6-mer frequency, TF over GST control)"
same,binding signal,ETV1,"1 fold enrichment (6-mer frequency, TF over GST control)"
same,binding signal,SPDEF,"1.04 fold enrichment (6-mer frequency, TF over GST control)"
CAACGG,binding signal,ELK4,"1.01 fold enrichment (6-mer frequency, TF over GST control)"
same,binding signal,ETV1,"1.01 fold enrichment (6-mer frequency, TF over GST control)"
same,binding signal,ERF,"1.08 fold enrichment (6-mer frequency, TF over GST control)"
same,binding signal,ETV3,"1.01 fold enrichment (6-mer frequency, TF over GST control)"
GCATAT,binding signal,ELK3,"1.04 fold enrichment (6-mer frequency, TF over GST control)"
same,binding signal,ELK4,"1.07 fold enrichment (6-mer frequency, TF over GST control)"
same,binding signal,ETV2,"1.02 fold enrichment (6-mer frequency, TF over GST control)"
same,binding signal,SPDEF,"1.01 fold enrichment (6-mer frequency, TF over GST control)"
same,binding signal,ETV7,"1.08 fold enrichment (6-mer frequency, TF over GST control)"
